Screening data: PubChem BioAssay, several laboratories
In the library only some 1.9% were active in any assay of this set; here they are far more common.
14-3-3 Bad inh – disrupts binding of bovine 14-3-3 zeta to phospho-Bad peptide; inhibition, % at 21.7 µM; 0.71% of 220,000 active; TR-FRET 14-3-3zeta/Dy647-pBad peptide displacement, 1 h;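 active = inhibition above about 70%, limit read from the data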;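 also: 0% = full 14-3-3 plus peptide FRET controls and 100% = background without 14-3-3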
Target sequence (P63103 whole entry, looked up): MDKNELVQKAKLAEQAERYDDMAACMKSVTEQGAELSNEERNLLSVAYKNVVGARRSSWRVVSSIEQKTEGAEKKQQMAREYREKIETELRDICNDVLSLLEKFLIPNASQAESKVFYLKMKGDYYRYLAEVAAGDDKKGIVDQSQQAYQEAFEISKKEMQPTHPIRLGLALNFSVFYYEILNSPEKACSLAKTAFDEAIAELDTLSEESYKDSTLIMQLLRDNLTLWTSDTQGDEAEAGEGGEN
HMGR II inh – E. faecalis class II HMG-CoA reductase inhibition | purified E. faecalis HMGR, NADPH absorbance 340 nm kinetic | inhibition, % at 10 µM | 0.41% of 190,000 active | AID 1066;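 active = inhibition above a set limit, the median over all tested compounds plus 3 SD, cut at about 9.5% in these data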;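 also: enzyme runs in reverse so mevalonate oxidation gives rising NADPH absorbance; 0% = complete reaction with DMSO and 100% = background rate lacking mevalonate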
dFosB activator – mouse delta FosB homodimer activation; P13346; purified delta FosB, TAMRA-CDK5 oligo fluorescence polarization; percent of positive-control signal above neutral wells; activation, % at 25 µM; 0.99% of 340,000 active;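 active = mean activation above about 17%, with every replicate also reaching it, limit read from the data, passing the limit was not always enough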
p47phox inh – inhibitors of human p47phox binding; p47phox/p22phox peptide binding, fluorescence polarization, 2 h; 0.53% of 220,000 active; P14598; AID 1274; inhibition, % at 24.7 µM;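 active = inhibition above about 30%, limit read from the data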;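 also: 0% = p47phox with labelled peptide and 100% = labelled peptide alone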
* = called active by the depositor; . = no result shown; [ ] = remark or other dose.

SMILES	14-3-3 Bad inh	HMGR II inh	dFosB activator	p47phox inh
C#CCOCCOCCOCCNc1nc(N2CCN(C(=O)[C@H](Cc3cc4ccccc4[nH]3)n3cc([C@@H](N)Cc4ccc(O)cc4)nn3)CC2)nc(N2CCN(C(=O)[C@H](Cc3cc4ccccc4[nH]3)n3cc([C@@H](N)CC(C)C)nn3)CC2)n1	35.6	.	-133.8	73.4*
COc1ccc(/C=N\NC(=O)c2ccc([N+](=O)[O-])cc2)cc1COc1c(F)c(F)cc(F)c1F	.	.	2.3	.
CCNC(=S)N1CCn2cccc2C1c1ccc(F)cc1 (stereo not drawn)	-8.9	-4.1	-2.6	40.2*
CC(=O)c1sc(Nc2nc3cc4c(cc3s2)OCO4)nc1C	87.7*	-5.2	-8.9	-1.0
NC(=O)C1CCN(C(=O)COc2cccc3ccccc23)CC1	2.7	-3.0	5.3	-2.9
CCN(CC)S(=O)(=O)c1ccc(NC(=O)Cn2c(=O)oc3ccccc32)cc1	2.3	-8.4	4.1	1.6
CN1CCc2c(sc(NC(=O)c3ccc(S(=O)(=O)N4CCCC4)cc3)c2C(N)=O)C1	.	.	-9.9	.
COc1ccc(CNC(=O)Cn2cncn2)cc1OC	5.8	4.7	0.9	-5.6
CC(C)(C)c1ccc(C(=O)N2CCNCC2)cc1	-3.8	-1.2	-0.8	38.0*
COC(=O)Cn1cnc2c(cnn2-c2ccccc2)c1=O	-2.6	-3.6	-4.3	-0.5
CS(=O)(=O)c1ccc(-c2nnn(CC(N)=O)n2)cc1	34.3	-1.2	1.7	-0.5
COC(=O)c1ccc(NC(=O)CSc2nc3[nH]ncc3c(=O)[nH]2)cc1	.	.	5.3	.
O=C(CCN1C(=O)c2ccccc2C1=O)NC(=S)Nc1ccccc1Cl	4.1	-1.7	-6.7	-0.6
Cc1ccc(OCC(O)CN2CCN(Cc3ccc4c(c3)OCO4)CC2)c(C)c1 (stereo not drawn)	77.1*	2.7	-6.5	0.5
COc1ccc(C2(C(N)=O)CCCCC2)cc1OC	-10.8	-3.1	-1.9	-6.8
Cn1cc(S(=O)(=O)Nc2ccc3c(c2)OCCO3)cn1	89.0*	1.9	2.7	-8.8
O=C(CCN1C(=O)[C@@H]2Cc3ccccc3CN2C1=O)N[C@@H](C(=O)O)c1ccccc1	.	.	0.8	.
CCOc1cccc(C(=O)Nc2ccc3c(c2)OCCO3)c1	.	.	-6.7	.
COc1ccc(S(=O)(=O)N(c2onc(C)c2Cl)S(=O)(=O)c2ccc(OC)c(OC)c2)cc1OC	77.7*	1.4	3.1	-6.9
O=C(/C=C/c1ccco1)Nc1ccc(N2CCCC2)cc1	5.3	-1.0	41.3*	-2.4
O=C(O)CC(C(=O)O)N1C(=O)/C(=C/C=C/c2ccco2)SC1=S (stereo not drawn)	74.4*	.	-8.1	-44.2
COc1ccc(CCCC(=O)N/N=C\c2cccs2)cc1	97.3*	-2.0	-13.0	-2.6
CCOC(=O)C1=C(C)NC(=O)NC1c1c(C)nn(-c2ccccc2)c1Cl (stereo not drawn)	92.7*	-0.2	-3.6	-10.4
COc1cc(OC)cc(C(=O)Nc2ccc(S(=O)(=O)N3CCOCC3)cc2)c1	.	.	6.5	.
Cc1cccc(NC(=O)c2cc(-c3ccc(C)c(C)c3O)n[nH]2)c1	.	.	32.6*	.
SMILES	14-3-3 Bad inh	HMGR II inh	dFosB activator	p47phox inh
CC(C)N1C(=O)/C(=C/c2nc3ccccc3c(=O)n2-c2ccccc2)c2ccccc21	77.2*	-5.0	-0.5	-4.8
O=[N+]([O-])C(/C=C(\Cl)[N+](=O)[O-])=C1N(Cc2ccc(Cl)nc2)CCN1Cc1ccc(Cl)nc1	5.5	13.4*	-4.1	-6.8
CC1CC(C)CN(C(=O)Cn2cc(C=O)c3ccccc32)C1 (stereo not drawn)	83.2*	-2.0	-6.9	-6.5
O=C(NCc1ccccc1)C1CCCN1S(=O)(=O)c1cccc2cccnc12 (stereo not drawn)	-1.2	-0.9	-3.2	47.0*
CC(=O)Nc1cc(-n2cnnn2)ccc1C	-11.2	2.5	4.2	-8.7
CCOC(=O)c1cc2c(=Cc3ccc(N(C)C)cc3)c3ccccc3n2[n+]1C	.	.	46*	.
N#Cc1c(-n2cccc2/C=N/O)sc2c1CCCC2	-3.4	3.4	-7.2	-6.4
C=CCN1C(=NC(=O)CCC)SC2CS(=O)(=O)CC21 (stereo not drawn)	2.4	-6.4	-7.3	-9.8
CCN(CC)CCOc1ccc2c(c1)C(=NO)c1cc(OCCN(CC)CC)ccc1-2	-3.6	-4.3	55.8*	-25.1
O=C(Nc1nc(-c2cc3ccccc3oc2=O)cs1)c1ccc(Br)o1	79.1*[fluorescence artefact?]	-2.0	-18.8	-13.4
Cc1cc(C)nc(NC(=O)/C=C/c2ccccc2Cl)n1	-4.7	6.3	-3.4	1.4
